Compound activity as filed in PubChem.
In the library only some 2.9% were active in any assay of this set; here they are far more common.
SNCA expr inhib: Primary qHTS assay for inhibitors of alpha-synuclein gene (SNCA) expression | HEK-293 SNCA-luciferase knock-in, luminescence, 24 h | Potency, µM (highest dose often 57.2 µM), most hits filed as inhibitors | 0.17% of 140,000 active | AID 1671194, 2021; note: nearly all actives have a fitted effect of over 45% in size
KDM5B inh: Primary screen for KDM5B Histone Demethylases FDH-coupled qHTS; 2.6% of 220,000 active; Lysine-specific demethylase 5B (Homo sapiens), Q9UGL1; Potency, µM (doses to about 57.7 µM), most hits filed as inhibitors; KDM5B demethylase, FDH-coupled NADH fluorescence (FDH is formaldehyde dehydrogenase); note: nearly all actives have a fitted effect of over 70% in size
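KDM5BΔAP (200 nM final) in 50 mM HEPES pH 7.5, 0.01% Tween-20 was preincubated 10 min at RT with compound over a concentration range. Substrate mix (H3K4me3 12.5 µM, α-KG 25 µM, Fe²⁺, ascorbate, NAD⁺, FDH) was added, and NADH fluorescence change over 30 min gave dose-response curves.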
HEK293 viab: GF-AFC viability counterscreen for inhibitors of alpha-synuclein gene (SNCA) expression. HEK-293-SNCA-luc viability, GF-AFC fluorescence, 24 h. 0.12% of 150,000 active. Potency, µM (series often up to 57.1 µM), most hits filed as cytotoxic; note: nearly all actives have a fitted effect of over 30% in size
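HEK-293-SNCA-luc cells (1500/well) plated 24 h, then exposed 24 h to a dilution series; GF-AFC added 30 min at 37C, fluorescence 405/540 nm; normalised to medium-only and DMSO wells, Hill fit.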
IP6K1 inh: Primary qHTS assay for small molecule inhibitors of Inositol hexaphosphate kinase 1 (IP6K1); IP6K1 kinase, ADP-Glo luminescence, 2 h; stronger effect = lower value; activity change, % (series mostly up to about 58 µM); Inositol hexakisphosphate kinase 1 (Homo sapiens), Q92551; AID 1645851, 2021; 0.81% of 140,000 active; in the data active = activity change below about -25%
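ADP-Glo luminescence measures ADP made by human IP6K1 during a 2 h RT reaction with ATP/IP6 (mix at 1.3 mM/130 uM); top library doses 57.5 and 19.1 uM final.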
Numbers stand for hits; n = inactive; u = inconclusive; x = no result shown. Unless noted, calls come from the whole dose curve; as a rule, active = well fitted curve in the direction sought with a large enough effect; inconclusive = small, poorly fitted or top-dose-only effect, or another doubt; inactive = no such curve, though single readings can be large; an effect the other way counts as inactive or inconclusive.

SMILES	SNCA expr inhib	KDM5B inh	HEK293 viab	IP6K1 inh
NCc1ccc(-c2cccc(O)c2)cc1	n	u	n	n
CCOc1ccc(CNC(=O)C2CCCN(c3nn4cc(-c5ccc(F)cc5)nc4s3)C2)cc1 (centres undefined)	n	n	n	n
CN1CCCC2(C1)CN(C)c1ccc(C(=O)NCc3cccs3)cc12 (centres undefined)	n	35µM	n	n
CN1CCC2(C1)CN(CC1CCOCC1)c1ccc(C(=O)NCCc3ccccc3)cc12 (centres undefined)	n	32µM	n	n
CN1CCN(c2ccc3ncn(-c4cccnc4)c(=O)c3n2)CC1	n	35µM	n	n
Cc1ccc(Cc2c(C)nc3c(C(=O)N4CCC(Cc5nncn5CC5CC5)CC4)cnn3c2C)cc1	n	28µM	n	n
CNC(=O)c1ccc2c(c1)NC(C)(COc1ccccc1)CO2 (centres undefined)	n	32µM	n	n
NC1CC(c2cc(NCCc3cn4ccsc4n3)ncn2)C1 (centres undefined)	n	n	n	n
COc1ccc(-c2ccc3ncc(Nc4cccnc4OC)n3n2)cc1OC	n	22µM	n	n
COCCCNc1ncccc1-c1cc(-c2ccccc2)nc2c(C)noc12	n	40µM	n	n
COc1ncccc1-c1nc2cc(C(=O)NCc3cccc(C(F)(F)F)c3)ccc2o1	n	x	n	n
Cc1nc2c(OCC(=O)c3ccccc3)cccn2c(=O)c1-c1cc(C)n(-c2ccccc2)n1	n	u	n	n
O=C(Cc1c[nH]c(=O)[nH]c1=O)NCc1cccnc1Oc1ccccc1F	n	n	n	n
CCNC(=O)N1Cc2[nH]cnc2C[C@H]1c1nc(-c2ccc(F)c(Cl)c2)no1	n	40µM	n	n
Cc1nc2c(OCC(=O)OC(C)(C)C)cccn2c(=O)c1-c1cc(C)n(-c2cccc(F)c2)n1	n	u	n	n
c1ccc(Nc2cnc3ccc(N4CCOCC4)nn23)cc1	n	n	n	n
CC1(COc2cccnc2)COc2ccc(C(=O)NCCOc3ccccc3)cc2N1 (centres undefined)	u	32µM	u	n
CCn1cc(CN2CCC(c3[nH]ncc3-c3ccccc3C)CC2)cn1	n	n	n	n
Cc1cc(C)cc(-c2[nH]nc3ncc(-c4ccsc4)nc23)c1	n	28µM	u	n
COc1ccc(NC(=O)c2ccc3c(c2)C2(CCCN(C)C2)CN3C)cc1 (centres undefined)	n	n	n	n
Cc1ccc(CN2CCCCCCNC(=O)[C@@H]3C[C@@H](C(=O)N4CCN(c5ccccn5)CC4)C[C@@H]32)o1	n	20µM	n	n
Cn1nc(C(C)(C)C)cc1C(=O)NNC(=O)c1ccc(C(F)(F)F)cc1	x	n	x	x
O=C(NCCO)c1cccc(-c2cc(Nc3ccc(OC(F)(F)F)cc3)ncn2)c1	x	x	n	n
COc1ccc(-c2cc(C(=O)O)cc(S(=O)(=O)N3CCN(C)CC3)c2)cc1	n	15.8µM	n	n
CNC(C)c1ccco1 (centres undefined)	n	u	n	n
SMILES	SNCA expr inhib	KDM5B inh	HEK293 viab	IP6K1 inh
COc1ccc(OC2CCN(C(C)=O)CC2)c(C(=O)NCCc2c(C)n[nH]c2C)c1	n	28µM	n	n
CC(C)C(=O)N1CCCCCCNC(=O)[C@@H]2C[C@@H](C(=O)N3CCN(c4ccccn4)CC3)C[C@@H]21	n	25µM	n	n
COc1ccc(C(=O)Nc2ccc(-c3noc([C@@H]4CCCN4Cc4ccc(F)c(F)c4)n3)cn2)cc1	n	28.2µM	n	n
O=C(c1cc(C2CC2)nc2ccccc12)N1CCCC(C(F)(F)F)C1 (centres undefined)	x	n	x	x
O=C(CCC1CCN(c2cc(NC3CC3)ncn2)CC1)NCC1CC1	1.4µM	n	n	n
C=CC(=O)Nc1ccc(CN2C(=O)N(c3cc(OC)cc(OC)c3)Cc3cnc(Nc4ccc(N5CCN(C)CC5)cc4)nc32)cc1	x	x	19µM	n
O=C(N[C@@H]1CN(c2ncccn2)C[C@H]1CO)c1ccoc1	n	13µM	n	n
COc1ccc(CCNC(=O)c2ccc3nnc(-c4cc(C(F)(F)F)cc(C(F)(F)F)c4)n3c2)cc1	u	x	n	n
O=C(N1CCCCC1)N1CCN(C2CCNCC2)C(=O)C1	n	89µM	n	n
CC(C)c1cc(C(=O)N[C@@H]2COCC[C@@H]2Oc2cccc(F)c2)nc(N)n1	n	28µM	n	n
C#CCNC(=O)c1cc(-c2ccc(OC)cc2)nc2c1cnn2C	x	x	x	n
CCC(C)NC(=O)Cc1csc2nc(C)c(-c3cc(C)n(-c4cc(Cl)ccc4C)n3)c(=O)n12 (centres undefined)	n	u	u	n
CCOc1ccc(NC(=O)c2cc3c(N4CCSCC4)nc(C)cn3n2)cc1	n	4µM	n	n
O=C(c1ccc(=O)[nH]c1)N1CCC(C(=O)N2CCc3c(nc4cc(-c5ccccc5)[nH]n4c3=O)C2)CC1	n	u	n	n
FC(F)(F)c1cccc(Nc2cnc3ccc(N4CCOCC4)nn23)c1	n	35µM	n	n
O=C(c1n[nH]c2c1CCCC2)N1CCc2nc3cc[nH]n3c(=O)c2C1	n	u	n	n
COCCNC(=O)C1CCCN(c2nc3ncccc3o2)C1 (centres undefined)	n	28µM	n	n
COc1ccc(CN2CCCn3nc(C)c(-c4ccccc4Oc4ccccc4)c32)cc1O	6.3µM	u	u	n
CN(C)C[C@@H]1CN(c2ccccn2)C[C@H]1NC(=O)NC1CCCCC1	n	32µM	n	n
Fc1ccc(Cc2nc3nccc(-c4ccccc4)n3n2)cc1	n	28µM	n	n
COc1ccccc1-c1ccnc(N[C@H]2CO[C@H]3[C@@H]2OC[C@@H]3NS(=O)(=O)c2ccc3ccccc3c2)n1	n	u	n	n
COc1ccc(-n2cc(CN3CCN(C)C(C)C3)c(-c3cccc(F)c3)n2)cc1 (centres undefined)	n	25µM	n	n
CCOc1ccccc1-c1nc(C2CC(=O)N(c3ccc(C)cc3)C2)no1 (centres undefined)	n	u	n	n
Nc1ccc(C(=O)O)c([N+](=O)[O-])c1	x	n	x	x
COc1ccc(-c2ccc3ncc(Nc4ccccc4F)n3n2)cc1OC	n	n	n	n
COc1ccc([C@H]2C[C@@H](O)[C@@H](O)[C@@H]2NCc2ccc(OC)nc2)cc1	u	n	u	n
COc1ccc(-c2[nH]nc3ncc(-c4cccnc4)nc23)cc1F	2.8µM	n	u	n
O=S(=O)(NC[C@H]1O[C@@H](CO)[C@@H](O)[C@H]1N1CCN(c2ccccn2)CC1)c1ccc(Cl)cc1	n	28µM	n	n
CCCC(=O)N1CCC(O)(c2ccccc2)[C@H](N2CCCC2)C1 (some centres undefined)	n	10µM	n	n
CC1(COCC2CC2)COc2ccc(C(=O)N3CCOCC3c3cccc(F)c3)cc2N1 (centres undefined)	n	35µM	n	n
